# Assay outcomes deposited in PubChem BioAssay by National Center for Advancing Translational Sciences (NCATS).
# Rows were chosen to be rich in hits. Some 7.8% of all compounds tested hit in one or more screens of this group.
# TSHR ag: activates the human thyroid stimulating hormone receptor | P16473 | HEK293-CNG-TSHR cells (CNG channel as cAMP sensor), membrane potential dye, cAMP | Potency, µM (top dose mostly 57.1 µM), for inactives: at the highest dose activation, actives largely listed as activators | 73,000 compounds, 0.48% hits; active = well fitted activation curve with a large enough effect in the main read-out, with a control signal flat, not every such curve was filed as active; inconclusive = small, poorly fitted or top-dose-only effect, or a change in a side signal; inactive = no such curve, though single readings can be large or run the other way; % of control where 0% means no effect;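 note: the control signal comes from parental cells without the receptor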
#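 cAMP rise detected as CNG-channel membrane depolarization by fluorescent dye (emission 590 nm), 30 min after compound, following 60 min dye loading containing 100 uM RO 20-1724 at room temperature. Cells: TSHR/CNG HEK 293, with parental CNG HEK 293 as control.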
# PK Bst: alters activity of Bacillus stearothermophilus pyruvate kinase; Potency, µM; AID 361; purified pyruvate kinase, luminescence ATP production; ribose 5-phosphate activator present at AC10; 51,000 compounds, 1.2% hits; in the data active = potency below about 11 µM; inconclusive = mostly about 12 µM to 25 µM;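 the screen sought inhibitors and activators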;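 note: scaled between full activation by ribose 5 phosphate and full inhibition by luteolin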
# FLuc inh: firefly luciferase inhibition; P08659; Potency, µM (top dose mostly 57.1 µM), without a hit: at the highest dose activity change, negative = inhibition, usual class: inhibitors; AID 411; 72,000 compounds, 2.2% hits; purified firefly luciferase, luminescence, 8 min; note: % is set by controls: 0 for no effect and ±100 for the full control effect; nearly all actives have a fitted effect of over 40% in size
#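 Compounds were tested as concentration series (qHTS) against purified P. pyralis luciferase with luciferin and 10 uM ATP in 50 mM imidazole pH 7.2, 50 mM KCl, 7 mM MgCl2, 0.01% Tween 20, 0.05% BSA. Luminescence was read after 8 min at ambient temperature.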
# Tau fil binding: binds recombinant human tau filaments; 71,000 compounds, 2% hits; AID 596; recombinant tau filaments, thioflavin S fluorescence, 15 h; filaments grown with octadecylsulfate alongside compound; Potency, µM (doses to about 57.1 µM), for inactives: at the highest dose activity change, negative = inhibition; P10636;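 note: % is set by controls: 0 for no effect and ±100 for the full control effect; actives lower thioflavin S fluorescence by blocking filaments or displacing dye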
#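 Tau 2 uM in ThS buffer dispensed; compound added; 60 uM ODS added (finals 1 uM tau, 30 uM ODS); 15 h 37 C; fluor ex450/em510.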
# ALOX15 inhib: inhibitors of human 15-lipoxygenase (ALOX15); P16050; purified 15hLO-1, xylenol orange hydroperoxide absorbance; Potency, µM (top dose mostly 57.1 µM), inactives show at the highest dose activity change, negative = inhibition, hits mostly inhibitors; 74,000 compounds, 1.4% hits; AID 887; note: % is set by controls: 0 for no effect and ±100 for the full control effect; nearly all actives have a fitted effect of over 55% in size
# Target sequence (P16050 whole entry, looked up): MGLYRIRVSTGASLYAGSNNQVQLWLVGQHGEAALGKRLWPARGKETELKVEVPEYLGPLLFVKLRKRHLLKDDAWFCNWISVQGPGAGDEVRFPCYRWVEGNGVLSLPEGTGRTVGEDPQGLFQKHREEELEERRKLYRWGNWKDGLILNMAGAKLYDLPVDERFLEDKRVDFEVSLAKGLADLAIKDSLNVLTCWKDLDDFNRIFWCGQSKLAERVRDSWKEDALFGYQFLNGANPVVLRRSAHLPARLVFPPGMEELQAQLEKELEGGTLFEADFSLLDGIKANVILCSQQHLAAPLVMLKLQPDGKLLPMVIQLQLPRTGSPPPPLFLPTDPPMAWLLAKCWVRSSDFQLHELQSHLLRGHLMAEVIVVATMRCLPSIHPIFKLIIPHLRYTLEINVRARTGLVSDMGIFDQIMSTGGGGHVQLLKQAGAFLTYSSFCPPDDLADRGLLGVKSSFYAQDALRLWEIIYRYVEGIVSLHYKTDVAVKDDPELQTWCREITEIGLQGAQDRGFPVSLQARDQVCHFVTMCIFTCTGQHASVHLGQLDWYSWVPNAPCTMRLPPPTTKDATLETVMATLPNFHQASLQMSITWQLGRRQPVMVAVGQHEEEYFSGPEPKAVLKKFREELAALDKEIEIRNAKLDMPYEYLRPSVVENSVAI
#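 Hydroperoxide formed from arachidonic acid (50 uM) by purified human 15hLO-1 (40 nM) oxidizes ferrous iron, and the ferric-xylenol orange complex is read at 573 versus 405 nm. Compounds were preincubated 15 min; reaction ran 6 min at room temperature.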
# HEK293 cAMP cs: parental HEK293 cAMP activation (counter-screen). parental HEK293 CNG cAMP sensor, membrane potential fluorescence. Potency, µM (series often up to 57.1 µM), for inactives: at the highest dose activation, usual class: activators. 73,000 compounds, 2.5% hits. AID 938; note: % of control where 0% means no effect; nearly all actives have a fitted effect of over 55% in size
#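 Parental HEK 293 cells stably expressing a cAMP-gated CNG channel were loaded with membrane potential dye containing 100 uM RO 20-1724 for 60 min. Compound added for 30 min; depolarization read as fluorescence intensity at 590 nm.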
# * hit, by the source's call; i = inactive; ? = inconclusive; · = no result given; ! = a repeat was not active; [ ] = remark or other dose. Unless noted, calls come from the whole dose curve; as a rule, active = well fitted curve in the direction sought with a large enough effect; inconclusive = small, poorly fitted or top-dose-only effect, or another doubt; inactive = no such curve, though single readings can be large; an effect the other way counts as inactive or inconclusive. Potency is the fitted concentration of half-maximal effect.
SMILES,TSHR ag,PK Bst,FLuc inh,Tau fil binding,ALOX15 inhib,HEK293 cAMP cs
CC(=O)N1CCN(c2ccc(Nc3nc(C)nc4c3oc3ccccc34)cc2)CC1,-1%,·,-3%,20µM*,-11%,-1%
Cn1c(-c2ccc(C(C)(C)C)cc2)n[nH]c1=S,26%,·,-4%,-11%,?,17%
CCN=C(NCC)SC1CC(=O)N(c2cccc(OCC)c2)C1=O (stereo not drawn),-5%,·,-1%,-10%,-2%,-9%
COc1cc(CN2CCC(C(=O)NC3CCCC3)CC2)cc(OC)c1O,4%,>57,1%,7%,25µM*,4%
Cc1nn(-c2ccc(C(=O)O)cc2)c(N)c1-c1ccccc1,-1%,i,13µM*,-7%,-11%,2%
CC1(C)SC2C(NC(=O)C(NC(=O)N3CCNC3=O)c3ccccc3)C(=O)N2C1C(=O)O (stereo not drawn),·,·,·,·,-3%,·
NC(N)=NCCCCN=C(N)N,2%,·,1%,32µM*!,?,-4%
N#CCSc1nnc(Cc2cccc3ccccc23)n1C1CCCCC1,?,>57,-1%,60%,-3%,16µM*
COCCN1C=C(C(=O)OC)C(c2ccc(OC)c(OC)c2)C(C(=O)OC)=C1,0%,·,1%,-2%,3%,6%
Cc1nc(NC(C)c2ccccc2)c2oc3ccccc3c2n1 (stereo not drawn),?,>57,2%,22%,-13%,16µM*
CCCCCCCCCC[Si](C)(C)CCC(=O)N[C@@H](Cc1ccc(C)cc1)c1ccccc1,10%,·,-2%,-1%,3%,-5%
O=C1CCCC/C1=C\Nc1ccc(Cl)cn1,-1%[11.4 µM],>57,-7%,5%,-16%,6%
Cc1cc(C)c(N2CCN(S(=O)(=O)N3CCCCCC3)CC2)c(C)c1,-1%,>57,1%,?,-26%,8%
Cc1cn(CC[C@H](N)C(=O)O)c(=O)[nH]c1=O,-6%[11.4 µM],·,2%[11.4 µM],6%[11.4 µM],0%[11.4 µM],21%[11.4 µM]
Cc1cc2c(c(=O)n1CCN(C)C)C(c1ccc(Cl)cc1)C(C#N)=C(N)O2 (stereo not drawn),0%,>57,3%,-3%,2%,7%
Cc1ccc(-c2nc(-c3ccccn3)no2)cc1,7%,·,·,·,5%,26%
C=CCn1c(C)cc(C(=O)CSc2nc3ccccc3o2)c1C,?,i,16µM*,8%,-11%,25µM*
COC(=O)c1ccc(C#CC(NP(=O)(c2ccccc2)c2ccccc2)c2ccccc2)cc1 (stereo not drawn),?,·,·,180%,·,?
Cc1ccc(C)c2[nH]c(=O)c(CN(Cc3ccc4c(c3)OCO4)Cc3nnnn3Cc3ccco3)cc12,?,>57,-2%,14%,25µM*,?
O=C(O)CN(CCN(CC(=O)O)CC(=O)O)CC(=O)O.[Mn],24%[11.4 µM],·,3%[11.4 µM],3%[11.4 µM],15%[11.4 µM],-9%[11.4 µM]
O=C(Nc1ccccc1F)c1ccncc1,-6%,>57,2%,11%,11%,-11%
COC(=O)CC1C(C)(C)C(O)C2CC3=C4C=C(OC)OC(c5ccoc5)[C@]4(C)CCC3[C@@]1(C)C2=O (stereo partly drawn),·,·,·,·,0%,·
O=C(c1csnn1)N1CCC2(CCCN(c3ccccc3)C2)CC1,3%,·,0%[11.4 µM],-6%,-3%,18%
CCCN1Cc2cccc(C(=O)Nc3ccc(OC)c(OC)c3)c2C1=O,9%,>57,4%,-3%,2%,0%
COc1ccc2nc(NC(=O)c3cccc(OCc4c(C)noc4C)c3)sc2c1,?,6*,13µM*,406%,?,?
O=c1c(-c2ccc(Cl)cc2)nc2cnc(Oc3ccccc3)nc2n1C1CC1,-2%,·,1%[11.4 µM],13µM*,-10%,6%
O=C(NCCCNCCCNC(=O)c1ccccn1)c1ccccn1,3%,>57,-2%,-8%,0%,2%
COc1ccc(OC)c(NC(=O)C2CCC(CNc3c(N4CCC(C)CC4)c(=O)c3=O)CC2)c1 (stereo not drawn),-3%,·,0%,3.2µM*,-7%,19%
c1csc(-c2nnc3ccccn23)c1,3%,7*,3%,-5%,2%,4%
